This passage reports Potency results from PubChem BioAssay (Tox21).

Records with an inconclusive call do not appear. Where a call stands in place of a potency, no number is given. The source made the active and inactive calls. Calls follow the shape of the dose curve; as a rule, active = well fitted activation curve with a large enough effect in the signal ratio in the repeat runs, with a control signal flat (not every such curve was filed as active); inconclusive = weak or mixed curves; inactive = flat fitted curve, though single readings scatter; the % refers to the signal ratio.

The nature of the test: qHTS assay for small molecule activators of the heat shock response signaling pathway (AID 743210). Particulars: HeLa HSE-bla reporter, beta-lactamase ratio, 5 h; series mostly up to 62.6 µM. The text has this:
U.S. Tox21 Program National Center for Advancing Translational Sciences [NCATS] NIH Chemical Genomics Center [NCGC] U.S. Environmental Protection Agency [EPA] National Institutes of Environmental Health Sciences [NIEHS] National Toxicology Program [NTP] U.S. Food and Drug Administration [FDA] Tox21 Assay Overview: Various chemicals, environmental and physiological stress conditions may lead to the activation of heat shock response/ unfolded protein response (HSR/UPR). There are three heat shock transcription factors (HSFs) (HSF-1, -2, and -4) mediating transcriptional regulation of the human HSR. To identify the compounds that activate HSR signaling, HSE-bla HeLa cell line (Invitrogen, Carlsbad, CA, USA) containing a beta-lactamase reporter gene under the control of the heat shock response elements was used to screen the Tox21 10K compound library.
Tox21 Assay Protocol Summary: The CellSensor HSE-bla HeLa cells (Invitrogen, Carlsbad, CA, USA) were dispensed at 1500 cells/6uL/well into 1536-well black wall/clear bottom plates using a Multidrop combi (Thermo Fisher Scientific, Waltham, MA) dispenser. After the assay plates were incubated at 37 C and 5% CO2 overnight, 23 nL of compounds dissolved in DMSO, positive controls or DMSO only was transferred to the assay plate by a Pintool station (Kalypsys, San Diego, CA). The plates were incubated at 37 C for 5 h. After 1 uL of LiveBLAzerTM B/G FRET substrate was added using a Flying Reagent Dispenser (Beckman Coulter, Indianapolis, IN, USA), the plates were incubated at room temperature for 2.5 h, and fluorescence intensity was measured by an Envision plate reader (PerkinElmer, Shelton, CT).
For `CCN(CC)CCOC(=O)C(Cc1cccc2ccccc12)CC1CCCO1` (stereo not given), the Potency result is “inactive”.

Regarding `CC(C)Nc1ccc(NC(C)C)c2c1C(=O)c1ccccc1C2=O`, the Potency entry is “inactive”.

For `CC(C)O.CC(C)O.CCOC(=O)/C=C(\C)O.CCOC(=O)/C=C(\C)O.[Ti]`, the Potency entry is “inactive”.

`CCN(CC)CCNc1ccc(CNC=O)c2sc3ccc(OC)cc3c(=O)c12`: the Potency entry was “inactive”.

On to `O=C1OC(CN2CCOCC2)CN1/N=C/c1ccc([N+](=O)[O-])o1` (stereo not given), for which the Potency entry was “inactive”.

On to `CCCCC`, for which the Potency result was “inactive”.

On to `COCCCN1CCC(NC(=O)c2cc(Cl)c(N)c3c2OCC3)CC1`, for which the Potency entry was “inactive”.

With `COC(C)OC`, the Potency entry was “inactive”.

Take `O=C1[C@H]2CCCC[C@H]2C(=O)N1CCCCN1CCN(c2nsc3ccccc23)CC1`: the Potency entry was “inactive”.

On to `COc1ccc(C)cc1[N+](=O)[O-]`, for which the Potency result is “inactive”.

Consider `CCCCO`, for which the Potency result was “inactive”.

With `Cc1nn(C)c(Oc2ccccc2)c1/C=N/OCc1ccc(C(=O)OC(C)(C)C)cc1`, the Potency result is “inactive”.

As for `CC(C)(COC(=O)c1ccccc1)COC(=O)c1ccccc1`, the Potency entry is “inactive”.

With `c1ccc(CNCCNCc2ccccc2)cc1`, the Potency result is “inactive”.

For the compound `OC[C@H]1O[C@@H](OCCc2ccc(O)cc2)[C@H](O)[C@@H](O)[C@@H]1O`, the Potency entry is “inactive”.

Turning to `C[C@@H]1C[C@H]2O[C@@]3(O[C@@H]2C(C)(C)O)[C@H](O)[C@@]2(C)[C@@H]4CC[C@H]5C(C)(C)[C@@H](O[C@@H]6OC[C@@H](O)[C@H](O)[C@H]6O)CC[C@@]56C[C@@]46CC[C@]2(C)[C@@H]13`, the Potency entry is “inactive”.

With `CCO[C@H](Cc1ccc(OCCc2ccc(OS(C)(=O)=O)cc2)cc1)C(=O)O`, the Potency entry was “inactive”.

Take `CC1OC(=O)C(C)OC1=O` (stereo not given): the Potency result is “inactive”.

Consider `Clc1ccc2c(c1)CCc1cccnc1C2=C1CCNCC1`, for which the Potency entry was “inactive”.

For `CC1=CC[C@H](C(C)C)C=C1`, the Potency result is “inactive”.

For the compound `O=C1c2ccccc2S(=O)(=O)N1CCCCN1CCN(c2ncccn2)CC1`, the Potency result was “inactive”.

For `OCCNCc1ccccc1`, the Potency entry was “inactive”.

Regarding `CC(C)CC(=O)C1C(=O)c2ccccc2C1=O`, the Potency entry was “inactive”.

As for `c1cc(CCCc2ccncc2)ccn1`, the Potency entry was “inactive”.

Consider `CCCCOC(=O)CCCCCCCC(=O)OCCCC`, for which the Potency result is “inactive”.

For the compound `CCCCCCOC(=O)NC(=N)c1ccc(NCc2nc3cc(C(=O)N(CCC(=O)OCC)c4ccccn4)ccc3n2C)cc1`, the Potency result is “inactive”.

Regarding `Cc1[nH]c(C)c(Cl)c(=O)c1Cl`, the Potency entry was “inactive”.

As to `CCO[Si](CCCCl)(OCC)OCC`, the Potency result was “inactive”.

Turning to `NC(=O)C(c1ccccc1)(c1ccccc1)[C@@H]1CCN(CCc2ccc3c(c2)CCO3)C1`, the Potency result is “inactive”.

`NCC(=O)O`: the Potency result is “inactive”.

As to `Nc1cc(C(=O)O)c(O)c(S(=O)(=O)O)c1`, the Potency entry was “inactive”.

For `Cc1oc(-c2ccccc2)nc1CCOc1cccc2c1ccn2CCC(=O)O`, the Potency entry is “inactive”.

Consider `O=[N+]([O-])c1cccc(S(=O)(=O)O)c1`, for which the Potency entry was “inactive”.

As to `COc1ccc(C(=O)Nc2nc3ccccc3c(NCc3ccccc3)c2C#N)cc1`, the Potency result was “inactive”.

With `O=[N+]([O-])c1ccc2[nH]ncc2c1`, the Potency entry was “inactive”.

With `C[C@@H](c1ncncc1F)C(O)(Cn1cncn1)c1ccc(F)cc1F` (stereo not given in full), the Potency result is “inactive”.

Consider `CC(=O)c1ccc2c(c1)N(CCCN(C)C)c1ccccc1S2`, for which the Potency entry is “inactive”.

`CC(=O)c1ccc2c(c1)N(CCCN1CCC(CCO)CC1)c1ccccc1S2`: the Potency entry was “inactive”.

Consider `CC1=CC=C(C(C)C)CC1`, for which the Potency entry is “inactive”.

On to `CC(C)Cc1ccc(C(C)C(=O)OCc2ccccn2)cc1` (stereo not given), for which the Potency result is “inactive”.
